# ± gives the standard deviation of the averaged measurements.
# Columns and labels:
# Experiment in all cases: promoter activity interaction Z-score (Lux/OD deviation from empty-vector control); higher = stronger promoter induction by the compound
# [1] = system: E. coli BW25113 acrABp lux reporter
# How it was run: (§1)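 In 384-well plates, 40 µl LB Lennox cultures of E. coli BW25113 with low-copy luxCDABE promoter reporters grew at 37°C. Optical density at 600 nm and light output were recorded every 30 min for 12 h, with windows of 0–8 h for wild type and 1–9 h for deletion strains, and wells under 10% of the median growth value were left out. Each value is a Z-transformed residual of growth-normalised luminescence fitted against a control.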
# [2] = system: E. coli BW25113 marRABp lux reporter
# How it was run: as §1
# [3] = system: E. coli BW25113 micFp lux reporter
# How it was run: as §1
# [4] = system: E. coli BW25113 ompFp lux reporter
# How it was run: as §1
# [5] = system: E. coli BW25113 robp lux reporter
# How it was run: as §1
# [6] = system: E. coli BW25113 soxSp lux reporter
# How it was run: as §1
# [7] = system: E. coli BW25113 tolCp lux reporter
# How it was run: as §1
# [8] = 0.07 µg/ml, genetic background: wild type
# [9] = 0.07 µg/ml, genetic background: ΔmarA
# [10] = 0.07 µg/ml, genetic background: Δrob
# [11] = 0.07 µg/ml, genetic background: ΔsoxS
# [12] = 0.15 µg/ml, genetic background: wild type
# [13] = 0.15 µg/ml, genetic background: ΔmarA
# [14] = 0.15 µg/ml, genetic background: Δrob
# [15] = 0.15 µg/ml, genetic background: ΔsoxS
# [16] = 0.29 µg/ml, genetic background: wild type
# [17] = 0.29 µg/ml, genetic background: ΔmarA
# [18] = 0.29 µg/ml, genetic background: Δrob
# [19] = 0.29 µg/ml, genetic background: ΔsoxS
# [20] = 0.0081 µg/ml, genetic background: wild type
# [21] = 0.0081 µg/ml, genetic background: ΔmarA
# [22] = 0.0081 µg/ml, genetic background: Δrob
# [23] = 0.0081 µg/ml, genetic background: ΔsoxS
# [24] = 0.016 µg/ml, genetic background: wild type
# [25] = 0.016 µg/ml, genetic background: ΔmarA
# [26] = 0.016 µg/ml, genetic background: Δrob
# [27] = 0.016 µg/ml, genetic background: ΔsoxS
# [28] = 0.033 µg/ml, genetic background: wild type
# [29] = 0.033 µg/ml, genetic background: ΔmarA
# [30] = 0.033 µg/ml, genetic background: Δrob
# [31] = 0.033 µg/ml, genetic background: ΔsoxS
structure (smiles),measurement,setting,value
NCC[C@H](O)C(=O)N[C@@H]1C[C@H](N)[C@@H](O[C@H]2O[C@H](CN)[C@@H](O)[C@H](O)[C@H]2O)[C@H](O)[C@H]1O[C@H]1O[C@H](CO)[C@@H](O)[C@H](N)[C@H]1O [Amikacin],promoter activity interaction Z-score,[1]; [8],-0.0946 ± 0.19
same,promoter activity interaction Z-score,[1]; [9],-0.446 ± 0.067
same,promoter activity interaction Z-score,[1]; [10],-0.0638 ± 0.15
same,promoter activity interaction Z-score,[1]; [11],0.407 ± 0.79
same,promoter activity interaction Z-score,[1]; [12],-0.184 ± 0.091
same,promoter activity interaction Z-score,[1]; [13],0.671 ± 0.15
same,promoter activity interaction Z-score,[1]; [14],0.0534 ± 0.092
same,promoter activity interaction Z-score,[1]; [15],0.0811 ± 0.13
same,promoter activity interaction Z-score,[1]; [16],0.115 ± 0.19
same,promoter activity interaction Z-score,[1]; [17],-0.213 ± 0.41
same,promoter activity interaction Z-score,[1]; [18],0.174 ± 0.22
same,promoter activity interaction Z-score,[1]; [19],0.725 ± 0.52
same,promoter activity interaction Z-score,[2]; [8],-0.0461 ± 0.062
same,promoter activity interaction Z-score,[2]; [9],-0.273 ± 0.075
same,promoter activity interaction Z-score,[2]; [10],-0.255 ± 0.1
same,promoter activity interaction Z-score,[2]; [11],-0.0126 ± 0.0034
same,promoter activity interaction Z-score,[2]; [12],-0.123 ± 0.09
same,promoter activity interaction Z-score,[2]; [13],-0.134 ± 0.044
same,promoter activity interaction Z-score,[2]; [14],-0.00793 ± 0.05
same,promoter activity interaction Z-score,[2]; [15],-0.13 ± 0.069
same,promoter activity interaction Z-score,[2]; [16],0.0977 ± 0.14
same,promoter activity interaction Z-score,[2]; [17],0.566 ± 0.32
same,promoter activity interaction Z-score,[2]; [18],0.0547 ± 0.082
same,promoter activity interaction Z-score,[2]; [19],0.193 ± 0.079
same,promoter activity interaction Z-score,[3]; [8],0.278 ± 0.0046
same,promoter activity interaction Z-score,[3]; [9],-0.0226 ± 0.005
same,promoter activity interaction Z-score,[3]; [10],0.217 ± 0.22
same,promoter activity interaction Z-score,[3]; [11],0.0839 ± 0.14
same,promoter activity interaction Z-score,[3]; [12],0.512 ± 0.097
same,promoter activity interaction Z-score,[3]; [13],-0.00684 ± 0.057
same,promoter activity interaction Z-score,[3]; [14],0.12 ± 0.33
same,promoter activity interaction Z-score,[3]; [15],0.119 ± 0.33
same,promoter activity interaction Z-score,[3]; [16],-0.0466 ± 0.17
same,promoter activity interaction Z-score,[3]; [17],-0.0853 ± 0.18
same,promoter activity interaction Z-score,[3]; [18],0.176 ± 0.21
same,promoter activity interaction Z-score,[3]; [19],0.577 ± 0.056
same,promoter activity interaction Z-score,[4]; [8],0.0689 ± 0.025
same,promoter activity interaction Z-score,[4]; [9],-0.0472 ± 0.084
same,promoter activity interaction Z-score,[4]; [10],-0.503 ± 0.43
same,promoter activity interaction Z-score,[4]; [11],0.197 ± 1.1
same,promoter activity interaction Z-score,[4]; [12],0.165 ± 0.46
same,promoter activity interaction Z-score,[4]; [13],-0.0471 ± 0.24
same,promoter activity interaction Z-score,[4]; [14],-0.472 ± 0.32
same,promoter activity interaction Z-score,[4]; [15],-0.668 ± 0.2
same,promoter activity interaction Z-score,[4]; [16],0.00226 ± 0.33
same,promoter activity interaction Z-score,[4]; [17],-0.365 ± 0.65
same,promoter activity interaction Z-score,[4]; [18],-0.428 ± 0.22
same,promoter activity interaction Z-score,[4]; [19],-0.0742 ± 0.3
same,promoter activity interaction Z-score,[5]; [8],0.19 ± 0.2
same,promoter activity interaction Z-score,[5]; [9],-0.331 ± 0.085
same,promoter activity interaction Z-score,[5]; [10],0.0353 ± 0.83
same,promoter activity interaction Z-score,[5]; [11],-0.155 ± 0.68
same,promoter activity interaction Z-score,[5]; [12],0.0679 ± 0.58
same,promoter activity interaction Z-score,[5]; [13],-0.461 ± 0.45
same,promoter activity interaction Z-score,[5]; [14],-0.248 ± 0.33
same,promoter activity interaction Z-score,[5]; [15],-0.642 ± 0.14
same,promoter activity interaction Z-score,[5]; [16],-0.115 ± 0.051
same,promoter activity interaction Z-score,[5]; [17],0.598 ± 0.21
same,promoter activity interaction Z-score,[5]; [18],-1.2 ± 0.31
same,promoter activity interaction Z-score,[5]; [19],-0.0862 ± 0.53
same,promoter activity interaction Z-score,[6]; [8],0.354 ± 0.11
same,promoter activity interaction Z-score,[6]; [9],0.016 ± 0.15
same,promoter activity interaction Z-score,[6]; [10],0.176 ± 0.043
same,promoter activity interaction Z-score,[6]; [11],0.0385 ± 0.3
same,promoter activity interaction Z-score,[6]; [12],0.336 ± 0.13
same,promoter activity interaction Z-score,[6]; [13],0.137 ± 0.1
same,promoter activity interaction Z-score,[6]; [14],0.346 ± 0.51
same,promoter activity interaction Z-score,[6]; [15],-0.156 ± 0.15
same,promoter activity interaction Z-score,[6]; [16],0.219 ± 0.2
same,promoter activity interaction Z-score,[6]; [17],-0.031 ± 0.32
same,promoter activity interaction Z-score,[6]; [18],-0.131 ± 0.29
same,promoter activity interaction Z-score,[6]; [19],0.0937 ± 0.57
same,promoter activity interaction Z-score,[7]; [8],-0.282 ± 0.25
same,promoter activity interaction Z-score,[7]; [9],-0.355 ± 0.29
same,promoter activity interaction Z-score,[7]; [10],1.45 ± 1.6
same,promoter activity interaction Z-score,[7]; [11],1.15 ± 0.34
same,promoter activity interaction Z-score,[7]; [12],0.0971 ± 0.8
same,promoter activity interaction Z-score,[7]; [13],0.793 ± 0.15
same,promoter activity interaction Z-score,[7]; [14],0.637 ± 0.84
same,promoter activity interaction Z-score,[7]; [15],-0.668 ± 0.34
same,promoter activity interaction Z-score,[7]; [16],1.16 ± 1.8
same,promoter activity interaction Z-score,[7]; [17],-0.226 ± 1.1
same,promoter activity interaction Z-score,[7]; [18],1.53 ± 1.6
same,promoter activity interaction Z-score,[7]; [19],1.21 ± 0.019
CC1(C)S[C@@H]2[C@H](/N=C/N3CCCCCC3)C(=O)N2[C@H]1C(=O)O [Mecillinam],promoter activity interaction Z-score,[1]; [20],0.0459 ± 0.4
same,promoter activity interaction Z-score,[1]; [21],1.25 ± 1.5
same,promoter activity interaction Z-score,[1]; [22],-0.273 ± 0.055
same,promoter activity interaction Z-score,[1]; [23],-0.522 ± 0.019
same,promoter activity interaction Z-score,[1]; [24],-0.377 ± 0.16
same,promoter activity interaction Z-score,[1]; [25],0.612 ± 0.15
same,promoter activity interaction Z-score,[1]; [26],-0.267 ± 0.022
same,promoter activity interaction Z-score,[1]; [27],-0.431 ± 0.57
same,promoter activity interaction Z-score,[1]; [28],0.0507 ± 0.0088
same,promoter activity interaction Z-score,[1]; [29],-0.755
same,promoter activity interaction Z-score,[1]; [30],0.113 ± 0.12
same,promoter activity interaction Z-score,[1]; [31],-0.499 ± 0.14
same,promoter activity interaction Z-score,[3]; [20],0.276 ± 0.25
same,promoter activity interaction Z-score,[3]; [21],0.207 ± 0.062
same,promoter activity interaction Z-score,[3]; [22],0.351 ± 0.025
same,promoter activity interaction Z-score,[3]; [23],-0.288 ± 0.15
same,promoter activity interaction Z-score,[3]; [24],0.194 ± 0.12
same,promoter activity interaction Z-score,[3]; [25],0.155 ± 0.054
same,promoter activity interaction Z-score,[3]; [26],0.474 ± 0.16
same,promoter activity interaction Z-score,[3]; [27],0.251 ± 0.044
same,promoter activity interaction Z-score,[3]; [28],0.824 ± 0.39
same,promoter activity interaction Z-score,[3]; [29],-0.211 ± 0.025
same,promoter activity interaction Z-score,[3]; [30],-0.0142 ± 0.33
same,promoter activity interaction Z-score,[3]; [31],0.562 ± 0.17
same,promoter activity interaction Z-score,[4]; [20],0.00268 ± 0.17
same,promoter activity interaction Z-score,[4]; [21],-0.0176 ± 0.4
same,promoter activity interaction Z-score,[4]; [22],-0.211 ± 0.62
same,promoter activity interaction Z-score,[4]; [23],-0.38 ± 0.044
same,promoter activity interaction Z-score,[4]; [24],-1.12 ± 0.37
same,promoter activity interaction Z-score,[4]; [25],-0.241 ± 0.0076
same,promoter activity interaction Z-score,[4]; [26],-0.807 ± 1.2
same,promoter activity interaction Z-score,[4]; [27],-0.124 ± 0.41
same,promoter activity interaction Z-score,[4]; [28],-1.28 ± 0.79
same,promoter activity interaction Z-score,[4]; [29],-0.894 ± 1.1
same,promoter activity interaction Z-score,[4]; [30],-1.44
same,promoter activity interaction Z-score,[4]; [31],0.0879 ± 0.27
same,promoter activity interaction Z-score,[5]; [20],0.327 ± 0.16
same,promoter activity interaction Z-score,[5]; [21],1.43 ± 0.17
same,promoter activity interaction Z-score,[5]; [22],-0.0357 ± 0.087
same,promoter activity interaction Z-score,[5]; [23],0.198 ± 0.16
same,promoter activity interaction Z-score,[5]; [24],-0.956 ± 0.2
same,promoter activity interaction Z-score,[5]; [25],0.379 ± 0.24
same,promoter activity interaction Z-score,[5]; [26],-1.19 ± 0.41
same,promoter activity interaction Z-score,[5]; [27],0.457 ± 1.5
same,promoter activity interaction Z-score,[5]; [28],-1.37 ± 0.12
same,promoter activity interaction Z-score,[5]; [29],-0.827 ± 0.15
same,promoter activity interaction Z-score,[5]; [30],-1.65
same,promoter activity interaction Z-score,[5]; [31],-1.03 ± 0.28
same,promoter activity interaction Z-score,[6]; [20],0.14 ± 0.081
same,promoter activity interaction Z-score,[6]; [21],0.149 ± 0.16
same,promoter activity interaction Z-score,[6]; [22],0.13 ± 0.12
same,promoter activity interaction Z-score,[6]; [23],0.171 ± 0.015
same,promoter activity interaction Z-score,[6]; [24],0.0658 ± 0.21
same,promoter activity interaction Z-score,[6]; [25],0.371 ± 0.073
same,promoter activity interaction Z-score,[6]; [26],0.0922 ± 0.097
same,promoter activity interaction Z-score,[6]; [27],0.495 ± 0.048
same,promoter activity interaction Z-score,[6]; [28],0.18 ± 0.061
same,promoter activity interaction Z-score,[6]; [29],0.154 ± 0.13
same,promoter activity interaction Z-score,[6]; [30],-0.163 ± 0.38
same,promoter activity interaction Z-score,[6]; [31],0.865 ± 0.22
same,promoter activity interaction Z-score,[7]; [20],0.00505 ± 0.64
same,promoter activity interaction Z-score,[7]; [21],-0.0513 ± 0.34
same,promoter activity interaction Z-score,[7]; [22],-0.155 ± 0.23
same,promoter activity interaction Z-score,[7]; [23],-0.674 ± 0.22
same,promoter activity interaction Z-score,[7]; [24],-0.967 ± 0.5
same,promoter activity interaction Z-score,[7]; [25],-0.771 ± 0.8
same,promoter activity interaction Z-score,[7]; [26],-1 ± 0.24
same,promoter activity interaction Z-score,[7]; [27],-0.0514 ± 0.98
same,promoter activity interaction Z-score,[7]; [28],-0.779 ± 2.4
same,promoter activity interaction Z-score,[7]; [29],-0.938
same,promoter activity interaction Z-score,[7]; [30],0.0896 ± 2.1
same,promoter activity interaction Z-score,[7]; [31],1.16 ± 0.64
